ELG1 genotoxic – inducers of genotoxicity in HEK293T ELG1-luciferase cells; HEK293T ELG1-luciferase reporter, luminescence, 16 h; Potency, µM (highest dose often 46 µM), without a hit: top-dose activity change, positive = activation, actives largely listed as activators; 330,000 tested, 1.3% active; AID 504466; further: % of control where 0% means no effect; nearly all actives have a fitted effect of over 60% in size
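HEK293T cells expressing luciferase-tagged ELG1 were exposed to compound or DMSO vehicle for 16 hr at 37 °C and 5% CO2. Luciferase activity was then measured with ONE-Glo after 30 min at room temperature.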
FLuc modulator – inhibits or activates purified firefly luciferase, miR-21 counter-screen; P08659; purified FLuc, Km substrates, luminescence inhibition; Potency, µM (titrated, usually from 57.5 µM), for inactives: at the top dose activity change, negative = inhibition, most hits filed as inhibitors; 360,000 tested, 6.9% active;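 further: plate controls were vehicle for no effect and reference inhibitor for full effect; nearly all actives have a fitted effect of over 55% in size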
Target sequence (P08659 whole entry, looked up): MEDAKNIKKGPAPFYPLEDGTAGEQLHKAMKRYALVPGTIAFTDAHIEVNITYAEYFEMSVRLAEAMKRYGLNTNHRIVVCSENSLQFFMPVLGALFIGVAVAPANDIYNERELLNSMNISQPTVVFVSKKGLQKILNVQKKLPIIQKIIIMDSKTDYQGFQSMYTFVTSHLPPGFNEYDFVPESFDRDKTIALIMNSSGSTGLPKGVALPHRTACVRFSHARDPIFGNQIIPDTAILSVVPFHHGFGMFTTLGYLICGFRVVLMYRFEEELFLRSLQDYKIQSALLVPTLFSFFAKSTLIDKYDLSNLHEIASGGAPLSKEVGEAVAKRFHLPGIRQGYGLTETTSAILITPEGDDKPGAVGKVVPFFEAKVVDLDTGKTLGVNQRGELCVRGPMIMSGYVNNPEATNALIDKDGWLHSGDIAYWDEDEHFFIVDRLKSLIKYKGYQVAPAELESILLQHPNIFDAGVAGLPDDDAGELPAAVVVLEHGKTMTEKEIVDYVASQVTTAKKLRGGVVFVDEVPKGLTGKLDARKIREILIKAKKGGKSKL
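Biochemical qHTS of compounds, final roughly 60 µM downward over six points, against 10 nM purified firefly luciferase using Km concentrations of substrates (10 uM D-luciferin, 10 uM ATP) in Tris acetate pH 7.5 buffer; luminescence output.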
NPC1 promoter act – activators of NPC1 promoter | Huh7 NPC1 promoter luciferase reporter, 24 h | Potency, µM (series often up to 9.22 µM), without a hit: at the highest dose activation, hits mostly activators | 320,000 tested, 2.4% active; further: % of control where 0% means no effect; nearly all actives have a fitted effect of over 60% in size
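NPC1 promoter–luciferase Huh7 cells; 24 h compound; luminescence.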
Rab9 prom act – activates the Rab9 promoter; Huh7 Rab9 promoter-luciferase reporter, luminescence, 24 h; Potency, µM (titrated, usually from 9.22 µM), for the others: at the highest dose activation, negative = inhibition, usual class: activators; 320,000 tested, 2.8% active; further: % of control where 0% means no effect; nearly all actives have a fitted effect of over 60% in size
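Stable Rab9-luc Huh7, 1500 cells/well, 2 h settle; cmpd in DMSO, 24 h, 37 °C/5% CO2; luciferase reagent 10 min RT; luminescence.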
SMN2 splice up – increases expression of the SMN2 splice variant; HEK293 SMN2-luciferase splicing reporter, luminescence, 30-36 h; Potency, µM (highest dose often 46.1 µM), for inactives: at the top dose activity change, positive = activation, usual class: activators; 210,000 tested, 2.8% active; AID 1458; further: % of control where 0% means no effect; nearly all actives have a fitted effect of over 55% in size
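HEK293 cells carry an SMN2 minigene-luciferase reporter in which exon 7 inclusion puts luciferase in frame. Cells were seeded at 2000 cells/well, attached for 10-12 hours, then exposed to compounds for 30-36 hours at 37C before ONE-Glo luminescence.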
Luc counter – counter-screen: inhibitors of Kinase-Glo firefly luciferase. Q27757. Kinase-Glo luciferase, ATP luminescence, 8 min. Potency, µM (doses to about 38.3 µM), for inactives: top-dose activity change, negative = inhibition, most hits filed as inhibitors. 200,000 tested, 0.28% active. AID 1379; further: on the % scale 0 is the no-effect control and ±100 the full control effect; nearly all actives have a fitted effect of over 60% in size
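Compounds were added to a substrate mix at pH 7.2 (50 mM imidazole, 10 uM ATP, within the enzyme's linear range), followed by Kinase-Glo detection reagent; luminescence was measured after 8 minutes at ambient temperature.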
* = called active by the depositor; ? = inconclusive; nt = no result shown; [ ] = another dose, or the depositor's remark. In the library only some 7.3% were active in any assay of this set; here they are far more common. The call rests on the fitted dose curve; in most records, active means well fitted curve in the direction sought with a large enough effect; inconclusive means small, poorly fitted or top-dose-only effect, or another doubt; inactive means no such curve, though single readings can be large; an effect the other way counts as inactive or inconclusive. Potency means the concentration at half of the fitted maximal effect.

SMILES	ELG1 genotoxic	FLuc modulator	NPC1 promoter act	Rab9 prom act	SMN2 splice up	Luc counter
COc1ccc2nc(Nc3nc4cc5c(cc4s3)OCO5)sc2c1	16.4%	-16.3%	16.0%	-0.5%	?	4.2%
C/C(=N\Nc1ccc(F)cc1F)c1ccc(F)cc1	6.2%	?	-3.2%	2.0%	2.6%	1.6%
COc1cc(/C=N/NC(=O)CSc2ccccn2)ccc1OC(C)C	?	4.26µM*	11.7%	?	nt	nt
C=CC[C@](C)(O)c1ccccc1	nt	nt	nt	nt	-0.9%	-1.4%
CC(C)Cc1ccc(-c2cc(=O)[nH][nH]2)cc1	4.0%	16.9µM*	0.2%	16.7%	0.3%	-1.9%
CCN(CC)c1ccc(N=Cc2ccccc2[N+](=O)[O-])cc1	-7.3%	3.79µM*	-0.8%	2.6%	-22.4%	-4.5%
CCC(Sc1nc2ccncc2[nH]1)C(=O)Nc1ccc(F)cc1 (configuration not stated)	nt	-7.2%	nt	nt	-11.3%	nt
O=C(c1ccco1)N1CCC2(CCN(Cc3ccccc3)CC2)CC1	nt	nt	nt	nt	-8.9%	-3.2%
COc1cc(/C=N/Nc2nc(Nc3ccccc3)nc(N3CCCCC3)n2)ccc1OCC(=O)O	-2.3%	0.953µM*	12.0%	17.2%	15.4%	-0.1%
COc1cc(/C=C2\NC(=S)NC2=O)ccc1OCc1cccc(C(=O)O)c1	20.6µM*	0.379µM*	18.7%	17.4%	nt	nt
CCN1CCN(c2ccc(NC(=O)c3ccccc3F)cc2Cl)CC1	?	?	?	?	10µM*	0.3%
Nc1c(C(=O)Nc2cccc(C(=O)O)c2)sc2nc3c(cc12)CCCC3	?	0.0675µM*	?	1.26µM*	nt	nt
O=C(COC(=O)c1ccc(O)cc1)c1ccc2c(c1)OCCO2	5.17µM*	1.2µM*	3.55µM*	3.98µM*	nt	nt
O=C(O)CCC(=O)Nc1cccc(C(=O)Nc2ccc(Br)cc2)c1	5.2%	23.9µM*	-1.1%	7.5%	16.7%	0.2%
Cc1ccc(S(=O)(=O)NC(=O)OC23COCN2COC3)cc1	nt	nt	nt	nt	-7.4%[9.22 µM]	-1.4%[7.66 µM]
Cc1ccc(NC(=O)c2cc3c(=O)oc4ccccc4c3s2)nc1	7.1%	-0.8%	1.0%	1.3%	0.3%	-1.5%
CC(C)OC(=O)NCCOC(=O)Nc1cccc(Cl)c1	-2.6%	-5.2%	-6.2%	6.7%	-33.7%	0.3%
Cc1cccc(NC(=S)NCc2ccccn2)c1	0.9%	2.6%	-2.1%	-6.6%	18.8%	-0.6%
O=C(/C=C/c1cccs1)Nc1ccc([N+](=O)[O-])cc1	11.0%	?	23.4%	?	?	1.7%
COC(=O)CN1C(=O)CSc2ccc(S(=O)(=O)Nc3ccc(C(C)=O)cc3)cc21	nt	-13.8%	nt	nt	nt	nt
Cc1sc2nc3ccc(N4CCCC4)nn3c(=O)c2c1C	2.0%	12µM*	?	16.6%	nt	nt
O=C(N/N=C/c1ccc(Cl)cc1Cl)c1ccc2nc[nH]c2c1	18.2%	9.53µM*	7.7%	24.1%	nt	nt
Cc1ccccc1Cn1nnc(-c2cccc(C(=O)O)c2)n1	1.64µM*	4.26µM*	0.447µM*	0.794µM*	7.94µM*	-1.1%

Compound activity as filed in PubChem.
